# System: hN + hpA co-culture (H1 iNGN2 human neurons + human primary astrocytes)
# Experiment: presynaptic density (SYNAPSIN1 puncta per MAP2 neurite area), Z-score vs DMSO controls; higher = more presynaptic puncta (synapse-promoting)
# Conditions: 3 µM; 72 h
# 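Further: immunostained co-cultures imaged by high-content microscopy, Z-score per plate against mean and SD of 0.1% DMSO wells, compounds added on differentiation day 18, analysed day 21.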
row,Structure (SMILES),presynaptic density (Z-score)
1,CC12CC3CC(C)(C1)CC(N)(C3)C2,-1.67
2,O=c1cc(-c2cccc3c2Sc2ccccc2S3)oc(N2CCOCC2)c1,-0.963
3,Cc1nnc(C(=O)NC(C)(C)c2nc(C(=O)NCc3ccc(F)cc3)c(O)c(=O)n2C)o1 [Raltegravir (MK-0518)],-0.683
4,C[C@@H]1CN(CC(=O)Nc2ccc3c(c2)Cc2cccc(-c4cc(=O)cc(N5CCOCC5)o4)c2S3)C[C@H](C)O1,-1.12
5,CCN(CC)CC(=O)Nc1c(C)cccc1C,0.846
6,O=C(O)Cn1nnc(-c2cc(N3CCC(Oc4cc(F)ccc4Br)CC3)no2)n1,-0.606
7,Cc1ccc(C(=O)N(CCCN)[C@@H](c2nc3cc(Cl)ccc3c(=O)n2Cc2ccccc2)C(C)C)cc1,-0.26
8,CCc1nc(N)nc(N)c1-c1ccc(Cl)cc1,-0.391
9,CCOc1ccc(Cc2cc([C@@H]3O[C@H](CO)[C@@H](O)[C@H](O)[C@H]3O)ccc2Cl)cc1 [Dapagliflozin],0.756
10,COc1cc(OC2CCN(C)CC2)ccc1Nc1ncc2c(n1)n(C1CCCC1)c(=O)n2C,-0.583
11,O=C(Nc1ccncc1)c1cc([N+](=O)[O-])ccc1Cl [2-Chloro-5-nitro-N-4-pyridinylbenzamide],0.702
12,C[C@]12C=CC(=O)N[C@@H]1CC[C@@H]1[C@@H]2CC[C@]2(C)[C@@H](C(=O)Nc3cc(C(F)(F)F)ccc3C(F)(F)F)CC[C@@H]12 [Dutasteride],-1.23
13,Cc1c(C(=O)NN2CCCCC2)nn(-c2ccc(Cl)cc2Cl)c1-c1ccc(Cl)cc1 [Rimonabant],-0.594
